mHTT CaM bind = mHTT-calmodulin interaction abrogation. P42858. hit rate 3.6% among 190,000. AlphaScreen His-mHTT/GST-CaM binding, luminescence. inhibition, % at 15 µM;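 note: 0% = both proteins with DMSO and 100% = one protein alone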
Pf apPOL block = Pf-apPOL DNA polymerase inhibition. Recombinant Pf-apPOL, molecular beacon fluorescence, 1.5 h. inhibition, % at 10 µM. hit rate 0.25% among 210,000. AID 1794808
* = called active by the depositor. The entries come from a sample that favours hits as a whole. Cut-off read from the data, not from the text of the source: active = inhibition above about 50%; inactive = the rest.

`O=C(Nc1cc(-c2ccccn2)no1)c1ccc(Cl)cc1` gave mHTT CaM bind 10 and Pf apPOL block 1.
Screening CC(/C=C1\SC(=O)N(c2ccc(O)cc2)C1=O)=C\c1ccccc1 returned mHTT CaM bind 60* and Pf apPOL block -4.
For Oc1ccccc1C=Nc1cccc(N=Cc2ccccc2O)c1 the results were mHTT CaM bind 71* and Pf apPOL block -3.
Screening Cc1cc(C(=O)NNC(=O)Cc2ccccc2F)nn1C(C)(C)C returned Pf apPOL block 8.
N#Cc1ccc(Oc2ccc(C(=O)Nc3ccccc3)cc2)cc1 was read as mHTT CaM bind -8 and Pf apPOL block 68*.
`Cc1ccc(NC2=C([N+](=O)[O-])CS(=O)(=O)C2)cc1` gave mHTT CaM bind -3 and Pf apPOL block -5.
Cc1cc(C)c(CNC(=O)c2cn3c(n2)CN(CC(C)C)CC3)c(C)c1 was read as mHTT CaM bind 71* and Pf apPOL block 0.
For O=C(Nc1ccc(Cl)cc1)C1CC(=O)N(CCc2c[nH]c3ccc(F)cc23)C1 (configuration not stated) the results were mHTT CaM bind 20 and Pf apPOL block 3.
Screening O=C(Nc1cc(Cl)cc(Cl)c1)c1ccc(F)c(S(=O)(=O)NCc2ccccc2)c1 returned mHTT CaM bind 0 and Pf apPOL block 28.
Screening Cc1ccc(C)c(N2CCN(C(=O)CCC3CCCN(C(=O)Nc4ccccc4)C3)CC2)c1 (configuration not stated) returned mHTT CaM bind 43 and Pf apPOL block 1.
For COc1cc(OC)cc(C(=O)Nc2nc(C(=O)NC(C)c3ccccc3)cs2)c1 (configuration not stated) the results were mHTT CaM bind -9 and Pf apPOL block -3.
For COc1ccc(C2CC3(O)CC(C#N)(C(=O)N3)C2(C#N)C#N)cc1 (configuration not stated) the results were mHTT CaM bind 2 and Pf apPOL block -2.
For COc1ccc(CN2CCc3c([nH]c4ccccc34)C2)cc1C the results were mHTT CaM bind 36 and Pf apPOL block -3.
Screening Cc1nc(-c2cnccn2)nc2c1CCC(=O)N2Cc1ccncc1 returned mHTT CaM bind 60* and Pf apPOL block 59*.
Screening COc1ccc(C2Oc3c(cc(Br)cc3OC)C=C2[N+](=O)[O-])cc1OC (configuration not stated) returned mHTT CaM bind 72* and Pf apPOL block -3.
COc1ccc(C2CC(=O)Oc3c(C(CCN4CCCC(C)C4)c4ccc(N(C)C)cc4)c(OC)cc(OC)c32)cc1 (configuration not stated) was read as mHTT CaM bind 101* and Pf apPOL block -6.
For O=C1c2ccccc2NC(c2cccc(F)c2)N1Cc1ccco1 (configuration not stated) the results were mHTT CaM bind 0 and Pf apPOL block -3.
`COCCNC(=O)C1CCN(Cc2cc3ccccc3n2Cc2cccc(C)c2)CC1` gave mHTT CaM bind 60* and Pf apPOL block 5.
Screening CN(C)C1CN(Cc2ccccn2)CCC1(O)c1ccccc1 (configuration not stated) returned mHTT CaM bind 39 and Pf apPOL block -8.
O=C(CC1=CCCCC1)NC1CCc2[nH]c3ccc(Br)cc3c2C1 (configuration not stated) was read as mHTT CaM bind 100* and Pf apPOL block -6.
For CN1CCN(c2ccc(/C=C3\Sc4ccccc4C3=O)cc2[N+](=O)[O-])CC1 the results were mHTT CaM bind 72* and Pf apPOL block 2.
`COc1ccccc1Nc1nc(-c2c(C)nc3ccccn23)cs1` gave mHTT CaM bind 62* and Pf apPOL block -3.
`O=C(NCc1ccccn1)c1ccc(=O)n(Cc2ccccc2)n1` gave mHTT CaM bind -8 and Pf apPOL block -16.
Cc1ccc(CN2CC(N3CCN(c4ccccn4)CC3)CS2(=O)=O)cc1 (configuration not stated) was read as mHTT CaM bind -4 and Pf apPOL block -3.
COc1ccc(/C=C/c2ccccc2)cc1[C@H]1[C@@H]2C=CCC[C@@]2(C)C(=O)N1Cc1ccccc1 was read as mHTT CaM bind 35 and Pf apPOL block -7.
For COCCNC(=O)C1CCN(c2nnc(-c3ccc(C)cc3)o2)CC1 the results were mHTT CaM bind 6 and Pf apPOL block -10.
Screening CN1CCN(C(=O)C23CC4CC(CC(C4)C2)C3)CC1 returned mHTT CaM bind -3 and Pf apPOL block 0.
Cc1ccc(NC(=O)OC(C)(C)C)s1 was read as mHTT CaM bind -4.
For Cc1nc(Nc2ccc(F)cc2)c2oc3ccccc3c2n1 the results were mHTT CaM bind 10 and Pf apPOL block -5.
For O=C(CN1C(=O)/C(=C/c2ccc(Cl)cc2)Sc2ccccc21)NCc1ccccn1 the results were mHTT CaM bind 54* and Pf apPOL block -2.

High-throughput results from PubChem BioAssay.
